Laboratory results: PubChem BioAssay
Unmarked numbers belong to inactive results. Active and inactive are the calls of the source.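 The calls were made as follows, unless noted: active = at least 20% inhibition of 6-phosphogluconate dehydrogenase activity; inactive = the rest.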

Legend:
[1] = target: 6-phosphogluconate dehydrogenase, decarboxylating (Homo sapiens) (UniProt P52209); experiment: inhibition of human phosphogluconate dehydrogenase – biochemical, recombinant enzyme, NADPH absorbance, primary screen (AID 1159550); conditions: recombinant 6PGD, NADPH absorbance 341 nm; at 10 µM; active compounds read high
[2] = target: Mitogen-activated protein kinase 7 (Homo sapiens) (UniProt Q13164); experiment: Gal4-ERK5 driven luciferase induction – cell-based, HTS, primary screen (AID 1508626;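 active = luciferase signal above three times the same-plate solvent-only control wells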;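 also: luciferase driven by Gal4-ERK5 fusion binding five Gal4 sites before minimal TATA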); conditions: HeLa Gal4-ERK5 transactivation, 18 h, at 5 µM, active compounds read high
Chain of Mitogen-activated protein kinase 7 (Homo sapiens) (Q13164 whole entry, looked up, the tested form may be a part): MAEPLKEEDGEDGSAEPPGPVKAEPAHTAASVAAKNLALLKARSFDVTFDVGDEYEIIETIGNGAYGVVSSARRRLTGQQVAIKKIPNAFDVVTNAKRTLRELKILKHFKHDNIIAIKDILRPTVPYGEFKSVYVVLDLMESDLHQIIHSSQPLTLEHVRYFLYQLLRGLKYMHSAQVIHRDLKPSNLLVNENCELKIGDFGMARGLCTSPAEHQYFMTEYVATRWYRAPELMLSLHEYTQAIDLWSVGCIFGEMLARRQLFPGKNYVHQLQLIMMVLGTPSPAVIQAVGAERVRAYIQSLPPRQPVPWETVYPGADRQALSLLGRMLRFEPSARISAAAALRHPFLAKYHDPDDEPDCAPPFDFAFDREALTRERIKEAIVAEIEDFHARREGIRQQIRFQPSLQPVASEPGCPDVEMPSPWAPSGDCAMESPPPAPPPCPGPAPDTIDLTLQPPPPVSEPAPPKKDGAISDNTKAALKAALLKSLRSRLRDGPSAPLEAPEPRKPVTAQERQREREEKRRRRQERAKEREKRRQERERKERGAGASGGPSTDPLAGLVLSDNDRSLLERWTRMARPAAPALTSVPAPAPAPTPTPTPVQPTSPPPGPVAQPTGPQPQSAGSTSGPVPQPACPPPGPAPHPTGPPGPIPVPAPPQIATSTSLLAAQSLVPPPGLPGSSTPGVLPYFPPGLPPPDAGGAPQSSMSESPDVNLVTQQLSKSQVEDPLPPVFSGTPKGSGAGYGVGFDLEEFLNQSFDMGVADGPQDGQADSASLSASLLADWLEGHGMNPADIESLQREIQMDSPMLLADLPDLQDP

Chain of 6-phosphogluconate dehydrogenase, decarboxylating (Homo sapiens) (P52209 whole entry, looked up, the tested form may be a part): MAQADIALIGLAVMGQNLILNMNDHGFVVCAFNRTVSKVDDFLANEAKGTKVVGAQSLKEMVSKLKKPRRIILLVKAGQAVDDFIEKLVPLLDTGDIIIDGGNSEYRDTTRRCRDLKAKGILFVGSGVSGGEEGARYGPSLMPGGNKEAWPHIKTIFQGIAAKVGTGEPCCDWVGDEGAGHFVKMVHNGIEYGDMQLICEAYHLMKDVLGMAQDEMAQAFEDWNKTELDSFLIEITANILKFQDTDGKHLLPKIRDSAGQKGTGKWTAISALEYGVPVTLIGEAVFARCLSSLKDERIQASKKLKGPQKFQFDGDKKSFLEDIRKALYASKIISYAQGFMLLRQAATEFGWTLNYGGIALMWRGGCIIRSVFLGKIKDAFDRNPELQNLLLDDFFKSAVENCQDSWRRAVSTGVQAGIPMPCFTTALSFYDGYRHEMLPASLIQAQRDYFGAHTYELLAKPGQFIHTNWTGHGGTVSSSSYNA

| SMILES | inhibition [1] | luciferase signal [2] |
| --- | --- | --- |
| COC(=O)CC[C@@H](C)[C@H]1CC[C@H]2[C@@H]3[C@H](O)C[C@@H]4C[C@H](O)CC[C@]4(C)[C@H]3C[C@H](O)[C@]12C | -4.15% | 252 AU (active) |
| COc1cc(O)c2c(=O)c(O)c(-c3ccc(O)c(O)c3)oc2c1 | 4.95% | 144 AU |
| O=C1CC[C@]23/C=C\C(=O)NCCCCNCCCNC(=O)/C=C\c4ccc(c2c4)O[C@@H]3C1 | -0.518% | 36 AU |
| COc1cc(OC)c2c(c1Cl)O[C@@]1(C(=O)CC(=O)C[C@H]1C)C2=O | 4.62% | 48 AU |
| CC1=C(/C=C/C(C)=C/C=C/C(C)=C/C=C/C=C(C)/C=C/C=C(C)/C=C/C2=C(C)C(=O)[C@@H](O)CC2(C)C)C(C)(C)C[C@H](O)C1=O | -11.7% | 48 AU |
| O=c1oc2ccccc2cc1O | 15.9% | 36 AU |
| C[C@H](CCC(=O)O)[C@H]1CC[C@H]2[C@@H]3[C@H](O)C[C@@H]4C[C@H](O)CC[C@]4(C)[C@H]3C[C@H](O)[C@]12C | -7.09% | 28 AU |
| CC1(C)CC[C@]2(C(=O)O)CC[C@]3(C)C(=CC[C@@H]4[C@@]5(C)CC[C@H](O)[C@@](C)(CO)[C@@H]5CC[C@]43C)[C@@H]2C1 | -1.09% | 76 AU |
| CC1CCC(C(C)C)C(OC(=O)c2ccccc2)C1 (stereo unspecified) | 3.54% | 48 AU |
| COc1cccc2c1CCC1=CC(=O)CC[C@@]12C | -1.6% | 40 AU |
| N[C@@H](CSCSC[C@H](N)C(=O)O)C(=O)O | 6.1% | 300 AU |
| CC(=O)O[C@H]1C[C@@H](OC(C)=O)C(C)(C)[C@@H]2C[C@@H](OC(C)=O)[C@]3(C)[C@H](CC[C@@]4(C)[C@H](c5ccoc5)OC(=O)[C@H]5O[C@@]534)[C@@]12C | -4.75% | 12 AU |
| O=C1C=C(O)c2ccccc2C1=O | 5.16% | 44 AU |
| CC(C)c1c(O)ccc2c1CC[C@H]1C(C)(C)CCC[C@]21C | -7.32% | 20 AU |
| CCCCCC/C=C\CCCCCCCc1cccc(O)c1C(=O)O | 0.888% | 76 AU |
| NC(=O)NCCC[C@H](N)C(=O)O | 15.5% | 72 AU |
| COC1[C@H](O)[C@@H](O)C(O)[C@H](O)[C@H]1O (stereo partly specified) | -7.09% | 136 AU |
| COc1cc(/C=C/CO)ccc1O | 17.3% | 96 AU |
| COc1ccc(-c2cc(=O)c3ccccc3o2)cc1OC | -3.02% | 76 AU |
| CC1(C)[C@@H](O)CC[C@]2(C)[C@H]3C(=O)C=C4[C@H]5C[C@@](C)(C(=O)O)CC[C@]5(C)CC[C@@]4(C)[C@]3(C)CC[C@@H]12 | -38.1% | 24 AU |

| SMILES | inhibition [1] | luciferase signal [2] |
| --- | --- | --- |
| C/C1=C\CCC(=O)C2CC(C)(C)C2CC1 (stereo unspecified) | -1.45% | 60 AU |
| COC(=O)C[C@H]1C(C)(C)[C@@H](O)[C@@H]2CC3=C4CC(O)O[C@@H](c5ccoc5)[C@]4(C)CCC3[C@@]1(C)C2=O (stereo partly specified) | -13.5% | 36 AU |
| C[N+]1(C)C[C@H](O)C[C@H]1C(=O)[O-] | 0.213% | 60 AU |
| COc1cc(C)c(C(=O)O)c(O)c1 | -0.391% | 80 AU |
| O=C(/C=C(\O)c1ccccc1)c1ccccc1O | -0.592% | 16 AU |
| CC(C)C1=CC2=CC[C@@H]3[C@](C)(CCC[C@@]3(C)C(=O)O)[C@H]2CC1 | -6.38% | 44 AU |
| O=C(O)c1cc(O)c2c(c1)C(=O)c1cc(O)cc(O)c1C2=O | 6.18% | 76 AU |
| COC(=O)C1=CO[C@@H](O[C@@H]2O[C@H](CO)[C@@H](O)[C@H](O)[C@H]2O)[C@@H]2[C@@H](C)[C@@H](O)C[C@H]12 | 6.61% | 20 AU |
| OC[C@@H](O)[C@@H](O)C(O)[C@H](O)[C@@H](O)CO (stereo partly specified) | -5.44% | 56 AU |
| CCC(=O)OC1[C@@H]2CC3=C4CC(=O)O[C@@H](c5ccoc5)[C@]4(C)CCC3[C@@](C)(C2=O)[C@@H](CC(=O)OC)C1(C)C (stereo partly specified) | -1.17% | 20 AU |
| O=C(Cc1cccs1)N[C@@H]1C(=O)N2C(C(=O)[O-])=C(C[n+]3ccccc3)CS[C@H]12 | 0.514% | 112 AU |
| CCC(=O)O[C@H]1CC[C@H]2[C@@H]3CCc4cc(O)ccc4[C@H]3CC[C@]12C | -10.1% | 24 AU |
| COC(=O)C[C@H]1C(C)(C)[C@H](OC(C)=O)[C@@H]2CC3=C4CC(=O)O[C@@H](c5ccoc5)[C@]4(C)CC[C@@H]3C1(C)C2=O | 7.02% | 24 AU |
| CCC(C)C(=O)OC1[C@@H]2CC3=C4CC(=O)O[C@@H](c5ccoc5)[C@]4(C)CCC3[C@@](C)(C2=O)[C@@H](CC(=O)OC)C1(C)C (stereo partly specified) | 6.33% | 116 AU |
| COC(=O)C[C@H]1C(C)(C)C2(O)OC34CC2C(=O)[C@]1(C)C3CC[C@]1(C)C4=CC(=O)O[C@H]1c1ccoc1 (stereo partly specified) | 4.12% | 20 AU |
| CC1/C(=N/O)C[C@@H]2C[C@H]1C2(C)C (stereo partly specified) | -7.59% | 52 AU |
| CC(C)[C@@H](C)/C=C/[C@@H](C)[C@H]1CC[C@H]2C3=CC=C4C[C@@H](O)CC[C@]4(C)[C@H]3CC[C@]12C | -7.51% | 96 AU |
| COC(=O)[C@@H]1OC(=O)C2OC23[C@@]1(C)CCC1[C@]2(C)C(C[C@H](O)[C@]13C)C(C)(C)[C@H](OC(C)=O)C[C@@H]2OC(C)=O (stereo partly specified) | -8.14% | 24 AU |
| CC(=O)O[C@@H]1c2c(ccc3ccc(=O)oc23)OC(C)(C)[C@@H]1OC(=O)CC(C)C | -10.5% | 188 AU |
| Cc1cc(O)c2c(c1O)C(=O)c1c(O)cc(C)c(O)c1C2=O | 2.78% | 48 AU |

| SMILES | inhibition [1] | luciferase signal [2] |
| --- | --- | --- |
| CC1C2[C@]3(CC[C@H]1C)CCC1(C)[C@@]2(C=CC2[C@@]4(C)CCC(=O)C(C)(C)C4CC[C@]21C)OC3=O (stereo partly specified) | 17.9% | 100 AU |
| COc1ccc(-c2cc(=O)c3cc(OC)ccc3o2)cc1 | -2.36% | 40 AU |
| C=C(C)CCCC(C)CCOC(C)=O (stereo unspecified) | 8.09% | 68 AU |
| O=C(NCO)c1cccnc1 | -8.21% | 68 AU |
| CCOC(=O)c1c(C)cc(OC)cc1O | 13.5% | 84 AU |
| O=C(O)/C=C(/CC(=O)O)C(=O)O | 8.82% | 60 AU |
| CC1=C[C@@H]2[C@@H](CC1)[C@](C)(O)CC[C@H]2C(C)C | 9.65% | 48 AU |
| COc1ccc(-c2coc3cc(OC)cc(OC)c3c2=O)cc1 | 4.5% | 60 AU |
| C=C1C2CCC3(C)C(c4ccoc4)OC(=O)CC13OC1CC(=O)C(C)(C)C(CC(=O)OC)C12C (stereo unspecified) | -8.25% | 16 AU |
| O=C(O)C1CC([C@@H]2CCCCN2)CN2CCCCC12 (stereo partly specified) | 18.1% | 220 AU (active) |
| O=c1cc(-c2ccc(O)cc2)oc2cc(O[C@@H]3O[C@H](CO)[C@@H](O)[C@H](O)[C@H]3O)cc(O)c12 | -5.65% | 120 AU |
| COc1ccc(C2CC(=O)c3ccc(OC)cc3O2)cc1 (stereo unspecified) | 21.7% (active) | 84 AU |
| C[C@@H]1CC[C@@]2(OC1)O[C@H]1C[C@H]3[C@@H]4CC[C@H]5C[C@@H](O)CC[C@]5(C)[C@H]4CC[C@]3(C)[C@H]1[C@@H]2C | -2.45% | 36 AU |
| COC(=O)[C@]1(C)CCC[C@]2(C)c3ccc(C(C)C)cc3C(=O)CC12 (stereo partly specified) | 13.7% | 32 AU |
| COc1ccc(-c2cc(=O)c3ccccc3o2)cc1 | -3.26% | 112 AU |
| N[C@@H](CCC(=O)N[C@@H](CSC(CC(=O)O)C(=O)O)C(=O)NCC(=O)O)C(=O)O (stereo partly specified) | 6.35% | 68 AU |
| O=C(Cc1ccccc1)NO | -18.4% | 68 AU |
| COc1ccc(CC(=O)c2ccc(O)cc2O)cc1 | 17.5% | 76 AU |
